Experimental findings from the supplement of paper PMC10011410 are described below.

The test system of this experiment is AmpC beta-lactamase (E. coli). Put plainly: AmpC inhibition relative to DMSO; higher = more inhibition. The protocol: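 Aggregation counter-screen: inhibition of E. coli AmpC beta-lactamase (5 nM, nitrocefin substrate, 50 mM sodium phosphate pH 7.0, RT, 5 min) by KAT inhibitors at 4, 11, 33 and 100 uM, with or without 0.01% Triton X-100. Percent inhibition is relative to DMSO controls. Four technical replicates.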

Where [1] appears, read: 4 µM, detergent: 0.01% Triton X-100.
Setting [2] is: 11 µM, detergent: 0.01% Triton X-100.
Where [3] appears, read: 33 µM, detergent: 0.01% Triton X-100.
Setting [4] is: 100 µM, detergent: 0.01% Triton X-100.
[5] abbreviates: 100 µM, detergent: no detergent.

SMILES strings stand for the structures. ± gives the standard deviation of the averaged measurements.

With `Cl.Cl.O=C(O)Cn1nnc(-c2ccc(CN(CCCCOc3ccc(CN4CCCC4)cc3)CCc3ccccc3)cc2)n1`, the AmpC inhibition is, setting by setting: under setting [1], 7.51 ± 5.3%; (4 µM, detergent: no detergent) -18.8 ± 5%; under setting [2], 6.13 ± 8.3%; (11 µM, detergent: no detergent) -17.6 ± 4.2%; under setting [3], 3.69 ± 2.6%; (33 µM, detergent: no detergent) -26.9 ± 12%. Also, the AmpC inhibition amounted to 11 ± 6.5% under setting [4] and 5.89 ± 17% under setting [5].
In the case of `O=C(O[C@@H]1Cc2c(O)cc(O)cc2O[C@@H]1c1cc(O)c(O)c(O)c1)c1cc(O)c(O)c(O)c1`, the AmpC inhibition under setting [1] is 9.27 ± 1.3%; the AmpC inhibition (4 µM, detergent: no detergent) amounted to 11.2 ± 18%; the AmpC inhibition under setting [2] is 4.89 ± 2%; the AmpC inhibition (11 µM, detergent: no detergent) is 16 ± 3.1%; the AmpC inhibition under setting [3] was 4.57 ± 1.2%; the AmpC inhibition (33 µM, detergent: no detergent) stood at 19.6 ± 14%. Also, the AmpC inhibition runs as follows: under setting [4], 1.23 ± 6.1%; under setting [5], 30.2 ± 1.1%.
Regarding `O=C1C(Cl)=C(NCCN2CCOCC2)C(=O)c2ncccc21`, the AmpC inhibition runs as follows: under setting [1], 8.96 ± 3%; (4 µM, detergent: no detergent) 0.538 ± 7%; under setting [2], 5.66 ± 0.9%; (11 µM, detergent: no detergent) 0.224 ± 2.9%; under setting [3], 5.99 ± 7.4%; (33 µM, detergent: no detergent) -1.42 ± 2.1%. Moreover, the AmpC inhibition is, setting by setting: under setting [4], 6.05 ± 2%; under setting [5], -4.13 ± 5.6%.
Consider `COc1cc(/C=C/c2cc(/C=C/c3ccc(O)c(OC)c3)n(-c3ccc(C(=O)[O-])cc3)n2)ccc1O.[Na+]`, for which the AmpC inhibition is, setting by setting: under setting [1], 1.31 ± 3%; (4 µM, detergent: no detergent) -4.8 ± 14%; under setting [2], 2.98 ± 1.9%; (11 µM, detergent: no detergent) -29.6 ± 5.8%; under setting [3], 4.87 ± 2.2%; (33 µM, detergent: no detergent) -38.3 ± 23%. Further, the AmpC inhibition by setting is: under setting [4], 2.96 ± 6%; under setting [5], -2.93 ± 15%.
Regarding `C=C(C)[C@@H](CC=C(C)C)C[C@@]12C[C@@H](CC=C(C)C)C(C)(C)[C@@](CC=C(C)C)(C(=O)/C(=C(\O)c3ccc(O)c(O)c3)C1=O)C2=O`, the AmpC inhibition under setting [1] worked out at 13.6 ± 17%; the AmpC inhibition (4 µM, detergent: no detergent) stood at 0.481 ± 8.4%; the AmpC inhibition under setting [2] is -2 ± 19%; the AmpC inhibition (11 µM, detergent: no detergent) stood at 17.9 ± 7.4%; the AmpC inhibition under setting [3] was 5.26 ± 8.2%; the AmpC inhibition (33 µM, detergent: no detergent) amounted to 63 ± 4.7%. The AmpC inhibition is, setting by setting: under setting [4], -8.29 ± 6.4%; under setting [5], 97.95 ± 0.64%.
